# DT40 TDP1 no CPT: qHTS for Inhibitors of human tyrosyl-DNA phosphodiesterase 1 (TDP1): qHTS in cells in absence of CPT | Potency, µM (doses to about 46.2 µM), for inactives: at the top dose activity change, negative = growth inhibition, actives largely listed as inhibitors | 420,000 compounds, 15% hits | DT40 Tdp1-/- hTDP1 cells, no CPT, ATP luminescence, 48 h; further: potency means the concentration at half of the fitted maximal effect; on the % scale 0 is the no-effect control and ±100 the full control effect; nearly all actives have a fitted effect of over 55% in size
#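 Seeded 400 DT40-hTDP1 cells/well (vehicle DMSO, no 20 nM CPT); pinned compounds; ≥48 hr at 37 °C; CellTiter-Glo luminescence as viability measure.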
# IL1B secr inh: qHTS for Inhibitors of Inflammasome Signaling: IL-1-beta AlphaLISA Primary Screen | THP-1 LPS/ATP IL-1B secretion, AlphaLISA, 16 h; stronger effect = lower value | 360,000 compounds, 4.7% hits | activity change, % at 57.5 µM; in the data active means activity change below about -50%; inconclusive means mostly about -30% to -49%; further: on the % scale 0 is the no-effect control and ±100 the full control effect
#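 Secreted IL-1B measured by AlphaLISA bead assay after 16 h compound exposure of THP-1 cells; compounds (final up to 57.5 uM) added 1 h before LPS (250 ng/mL) and ATP (1.25 mM) stimulation; lower signal means less secretion.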
# HepG2 tox: qHTS for Inhibitors of TGF-b: Cytotox Counterscreen; HepG2 CAGA-GFP viability, ATP luminescence, 18 h; Potency, µM (series often up to 46.1 µM), for inactives: at the highest dose activity change, negative = cytotoxicity, actives largely listed as cytotoxic; 410,000 compounds, 0.76% hits; AID 588856, 2011; further: potency means the concentration at half of the fitted maximal effect
#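 CellTiter-Glo luminescence gave cytotoxicity after 18 hours at 37 degrees C. The cells were HepG2 CAGA-GFP in 1% FBS DMEM, stimulated with 500 pg/mL TGF-beta after compound addition. %Activity was normalised to no-cell wells (complete cell-killing) and DMSO (no toxicity), and curves were fitted and classified.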
# S-ASM inh: Inhibitors of Secretory Acid Sphingomyelinase (S-ASM): qHTS; Sphingomyelin phosphodiesterase (Homo sapiens), P17405; placental ASM, HMU-PC fluorogenic substrate, 60 min; Potency, µM (titrated, usually from 57.5 µM), inactives show at the highest dose activity change, negative = inhibition, most hits filed as inhibitors; 340,000 compounds, 0.006% hits; AID 504937, 2011; further: potency means the concentration at half of the fitted maximal effect
# Target sequence (P17405 47-631 limits assumed): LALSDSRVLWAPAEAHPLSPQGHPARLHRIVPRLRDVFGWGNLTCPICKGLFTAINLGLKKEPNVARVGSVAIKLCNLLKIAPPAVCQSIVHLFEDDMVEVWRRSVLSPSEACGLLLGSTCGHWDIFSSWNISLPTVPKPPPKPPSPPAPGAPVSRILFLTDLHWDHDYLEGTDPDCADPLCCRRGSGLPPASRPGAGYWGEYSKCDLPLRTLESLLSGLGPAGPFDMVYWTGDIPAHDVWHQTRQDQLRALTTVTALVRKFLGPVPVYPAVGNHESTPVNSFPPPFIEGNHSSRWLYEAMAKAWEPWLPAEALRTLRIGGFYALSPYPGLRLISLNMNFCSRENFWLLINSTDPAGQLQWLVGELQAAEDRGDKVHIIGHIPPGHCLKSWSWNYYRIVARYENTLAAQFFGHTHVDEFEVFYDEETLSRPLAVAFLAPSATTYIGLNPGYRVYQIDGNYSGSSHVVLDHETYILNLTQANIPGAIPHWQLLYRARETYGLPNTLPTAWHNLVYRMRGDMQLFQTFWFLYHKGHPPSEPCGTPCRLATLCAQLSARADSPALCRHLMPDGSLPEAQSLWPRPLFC
#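 qHTS format. ASM enzyme prepared from human placenta hydrolyses the fluorogenic substrate HMU-PC0 (9 uM final) over 60 min at 37 °C after a 10 min compound preincubation.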
# TGFb inhibitor: qHTS for Inhibitors of TGF-b. HepG2 CAGA-GFP TGF-b/SMAD3 reporter, GFP fluorescence, 18 h; TGF-beta stimulated, 500 pg/mL final. 410,000 compounds, 1.2% hits. Potency, µM (doses to about 46.1 µM), for the others: at the highest dose activity, negative = inhibition, usual class: inhibitors; further: potency means the concentration at half of the fitted maximal effect; on the % scale 0 is the no-effect control and ±100 the full control effect; nearly all actives have a fitted effect of over 65% in size
#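 Per well, imaged GFP fluorescence of HEPG2 CAGA-GFP cells gives the signal; cells get compound, then TGF-beta (500 pg/mL final), 18 h at 37 degrees C; %Activity versus -TGF-beta and +DMSO controls.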
# DT40 TDP1 CPT: qHTS for Inhibitors of human tyrosyl-DNA phosphodiesterase 1 (TDP1): qHTS in cells in presence of CPT. chicken DT40 Tdp1-/-;hTDP1 cells + 20 nM CPT, ATP luminescence, 48 h. Potency, µM (top dose mostly 46.2 µM), inactives show at the top dose activity change, negative = growth inhibition, hits mostly inhibitors. 420,000 compounds, 12% hits. AID 686979, 2013; further: potency means the concentration at half of the fitted maximal effect; on the % scale 0 is the no-effect control and ±100 the full control effect; nearly all actives have a fitted effect of over 55% in size
#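 Chicken DT40 Tdp1-/- cells complemented with human TDP1, 400 cells/well, exposed to compounds plus 20 nM camptothecin for at least 48 h at 37 C; viability read as ATP content by CellTiter-Glo luminescence.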
# * = called active by the depositor; ? = inconclusive; / = no result shown; [ ] = dose if it differs, or a comment. Only some compounds are listed: those with a hit (about 19% of all), similar ones and a draw of the others. Unless noted, the call rests on the fitted dose curve; in most records, active means well fitted curve in the direction sought with a large enough effect; inconclusive means small, poorly fitted or top-dose-only effect, or another doubt; inactive means no such curve, though single readings can be large; an effect the other way counts as inactive or inconclusive.
SMILES,DT40 TDP1 no CPT,IL1B secr inh,HepG2 tox,S-ASM inh,TGFb inhibitor,DT40 TDP1 CPT
CCc1nc(SCC(=O)Nc2cc(C)ccc2OC)c2c(C)c(C)sc2n1,14.6µM*,3.6,-15.9%,-14.6%,11.3%,-6.3%
COc1nc(Cc2ccc(Cl)cc2)nc2ccccc12,?,-22.3,-10.9%,-2.8%,-24.1%,2.9%
Cc1cc(C)c(S(=O)(=O)NCCc2sc3nc(-c4ccc(F)cc4)nn3c2C)c(C)c1,20.6µM*,/,-49.6%,/,11.2µM*,?
COc1cccc(NC(=S)N(CCCN2CCOCC2)Cc2cn(C)c3ccccc23)c1,14.6µM*,-13.1,9.6%,0.3%,-3.3%,9.2µM*
C#CCN1C=CC(=O)[C@@H](OC(=O)Nc2ccccc2Br)[C@H]1c1ccccc1Br,?,-17.1,-33.1%,0.0%,?,23.1µM*
COc1cccc(-c2ccc3c(N)c(C(=O)c4ccc(Br)cc4)sc3n2)c1,14.6µM*,/,1.1%,/,54.2%,14.6µM*
CCc1nc(CNC(=O)C2CCC(=O)N(CCc3cccc(F)c3)C2)no1 (stereo not drawn),0.9%,3.0,-25.7%,-3.4%,0.0%,-25.3%
Cc1sc(N/N=C/C=C/c2ccccc2)nc1-c1ccccc1,?,-19.7,-14.3%,5.1%,-14.8%,?
CC(C(=O)O)n1nnc2ccccc21 (stereo not drawn),4.0%,-4.5,-0.1%,0.6%,?,-19.8%
O=C(COC(=O)c1c(F)cccc1Cl)NC(=O)Nc1ccc2c(c1)OCCO2,-25.4%,-19.3,3.9%,4.4%,0.7%,-10.8%
COc1ccc(S(=O)(=O)N2CCOCC2)cc1NC(=O)C1CC1,8.0%,6.7,-0.2%,6.5%,2.8%,-8.8%
Cc1ccc(S(=O)(=O)N2CCCCC2)cc1NC(=O)CCc1nc2ccccc2c(=O)[nH]1,?,8.2,-4.1%,-4.3%,-18.8%,?
CC(=O)NNC(=S)Nc1cc(S(=O)(=O)N(C)C)ccc1C,?,9.6,-4.8%,3.8%,2.4%,-2.0%
CCOC(=O)c1c(C)[nH]c(C)c1S(=O)(=O)N(C)CC(=O)NCc1cccc(Br)c1,?,2.6,8.7%,-0.3%,?,?
COc1ccc(C)cc1NC(=O)C(Sc1nnc(Nc2cc(C)ccc2OC)s1)c1ccccc1 (stereo not drawn),?,-4.2,2.6%,-12.0%,-38.6%,?
O=C(Nc1ccc(N2CCOCC2)c(Cl)c1)c1cc(F)c(F)cc1Cl,?,-58.0*,-28.1%,-5.0%,-3.8%,?
Cn1ccnc1SCC(=O)Nc1cccc2ccccc12,-5.0%,5.7,-4.3%,-2.4%,?,-27.2%
CCOc1c(OC(C)=O)ccc(/C=C/c2ccc3cccc(OC)c3n2)c1[N+](=O)[O-],16.4µM*,5.1,-38.3%,/,-22.0%,?
COc1cccc(Oc2cncnc2-c2ccc(OC)cc2O)c1,-19.9%,-9.3,-21.1%,-8.5%,11.6%,-22.8%
COc1ccc(-c2cc3nc(C)c(CCC(=O)N4CCN(c5ccc(F)cc5)CC4)c(C)n3n2)c(OC)c1,16.4µM*,/,-1.2%,/,5.0%,23.1µM*
CC(C)c1ccc(CNC(=O)c2ccc(N3CCCC3)c(NC(=O)NCc3ccc(F)cc3)c2)cc1,?,/,-0.7%,/,8.6%,?
CCOC(=O)c1ccc(N2Cc3ccccc3C2=NC(=O)c2cccs2)cc1,?,60.8,-2.4%,1.8%,-9.3%,18.4µM*
COc1cccc(Nc2nc(C(N)C(C)C)cs2)n1 (stereo not drawn),23.1µM*,/,-17.6%,/,-5.8%,16.4µM*
COc1ccc(CN(CC2CCCO2)C(=O)CN2C(=O)C(C)Oc3ccc(C)cc32)cc1OC (stereo not drawn),18.4µM*,-8.4,-18.8%,-2.6%,0.2%,?
COCCN1C(=O)c2ccccc2C1c1nnnn1-c1ccc2c(c1)OCCO2 (stereo not drawn),4.8%,0.0,/,/,/,-9.1%
SMILES,DT40 TDP1 no CPT,IL1B secr inh,HepG2 tox,S-ASM inh,TGFb inhibitor,DT40 TDP1 CPT
CN(Cc1cn(Cc2cccc(Cl)c2)nn1)C1CN(Cc2cn(Cc3cccc(Cl)c3)nn2)S(=O)(=O)C1 (stereo not drawn),?,0.0,/,/,/,?
N#C/C(=C/c1ccc(Br)s1)C(=O)NCCc1c[nH]c2ccccc12,20.6µM*,?,-0.1%,-24.4%,?,23.1µM*
CCCc1[nH][nH]c(=O)c1C(c1ccc(Cl)cc1)C(C#N)C#N (stereo not drawn),-22.6%,-82.5*,-20.9%,-8.5%,-23.4%,-12.1%
C=CCOc1ccn(C)c(=O)n1,-12.0%,0.0,9.6%,5.1%,17.3%,-4.4%
CCCCNC(=O)C1CCC(Cn2c(=O)c3sccc3n(Cc3ccccc3)c2=O)CC1 (stereo not drawn),3.7%,/,-15.3%,/,-17.7%,0.0%
O=C(Nc1ccc(-c2nc3ccccc3s2)cc1)c1cc(-n2cnnc2)ccc1Cl,13µM*,-84.0*,-39.6%,-5.3%,?,23.1µM*
O=C(Cc1ccc(S(=O)(=O)N2CCOCC2)s1)Oc1ccc(F)cc1,-35.6%,-21.6,6.3%,1.0%,0.1%,-29.1%
N#Cc1cn(-c2ccccc2)nc1-c1cc2ccccc2oc1=O,16.4µM*,-3.2,-2.5%,20.4%,-2.4%,?
O=C(N/N=C/C1=C(N2CCOCC2)C(=C\c2ccccc2)/CC1)Nc1ccccc1,8.2µM*,5.1,-1.9%,-2.8%,1.9%,11.6µM*
CCCCNc1ccc(C(=O)OCCN(CC)CC)cc1,-25.1%,/,/,/,/,-16.3%
CC(C)CC(N)c1csc(Nc2ccc(C(=O)NCCCO)cn2)n1 (stereo not drawn),?,-12.6,-25.0%,/,16.2%,?
COc1ccccc1NC(=S)NC1CCCCCCCCCCC1,20.6µM*,5.1,-37.4%,-13.1%,?,10.3µM*

# Bioassay records deposited in PubChem by National Center for Advancing Translational Sciences (NCATS).
